Experimental data reported in PubChem BioAssay (EPA / NIEHS).
Activity calls are given as the source filed them. The calls were made as follows: active = hit-call score of the fitted dose curve at least 0.9, where 1 is the maximum; inactive = score below 0.9.

Read-out: Interleukin 6 Receptor (IL6R), IL6R (gene 3570)
Assay: LTEA_HepaRG_IL6R: Life Technologies and Expression Analysis (LTEA) Assay for Interleukin 6 Receptor (IL6R) using HepaRG (AID 2283510);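 as to AC50: TaqMan qRT-PCR signal normalized to ACTB GAPDH and POLR2A housekeeping genes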
Conditions: mRNA level, 48 h; actives raise or lower the signal
Procedure: LTEA_HepaRG is a cell based, multiplexed-readout assay that uses HepaRG, a human liver cell line, with measurements taken at 48 hours after chemical dosing on a 96-well plate.LTEA_HepaRG_IL6R is one of 102 assay component(s) measured in the LTEA HepaRG cell culture assay. It is a marker of Inflammation.Data from the assay component LTEA_HepaRG_IL6R was analyzed into 1 endpoint. This assay endpoint, LTEA_HepaRG_IL6R, was analyzed with bidirectional fitting relative to DMSO as the negative control and baseline of activity. Using a type of inducible reporter, measures of mRNA induction for gain or loss-of-signal activity can be used to understand regulation of transcription factor activity. To generalize the intended target to other relatable targets, this assay endpoint is annotated to the cytokine receptor intended target family, where the subfamily is JAK-STAT cytokine receptor.
A total of 1060 chemcials from the ToxCast library were tested in eight-point concentration-response experiments. Cell culture and cytotoxicity assays were conducted at Thermo Fisher Scientific's Custom Services facility (Madison, WI). A single lot of human HepaRG cells (Thermo Fisher Scientific, Frederick, MD) was used for the cell culture experiments. 96-well format collagen type I coated plates of human HepaRG cells were prepared using established methods. Briefly, cryopreserved HepaRG cells were thawed, plated at a density of approximately 100,000 cells/well in HepaRG Thaw, Plate, and General Purpose media (HPRG770, Thermo Fisher Scientific), and incubated for 48 hours. 0.5% DMSO was selected as vehicle control to balance the requisite need of DMSO in HepaRG cultures to maintain differentiation (for example, baseline metabolism, proportions of hepatocytes vs. cholangiocytes), while enabling further hepatic receptor pathway activation (for example, PXR and CAR) in response to chemical exposure. 48 hours after plating, the culture medium was replaced with HepaRG Serum-Free Incudtion Media. Cells were exposed to each test chemical in duplicate and maintained in CO2 incubators for another 48 hours. Chemical plates were thawed to room temperature and 200x concentrations of treatment groups were prepared. 8-point conentration-reponse curves were made with the highest exposure at 100 uM, followed by half-log dilutions, all in 0.5% DMSO. Each test plate contained variouse controls, induction positive controls (1mM phenobarbital), cytotoxicity positive controls ([…] aflatoxin B1), vehicle controls (0.5% DMSO), and total lysis controls (0.5% DMSO). Cell morphology images were taken using an Essen IncuCyte FLR automated microscope, with six 96-well plates imaged in about 24 minutes. Images were captured and exported and JPEG files. Spent culture media was transfered to black-well plates for the LDH assay, and remaining media was sorted at -80 C for later use. Cells were treated with RLT buffer and frozen until shipped for gene expression analysis. Total RNA was isolated from the cell suspension in 75 uL of Buffer RLT (Qiagen, Germantown, MD 20874) by Quintiles/Expression Analysis (Durham, NC) using a custom isolation procedure. Total RNA from each plate well was transferred to a preamplification plate. Fluidigm's 96.96 Dynamic ArrayTM (Fluidigm, Amsterdam, the Netherlands) technology was used for gene expression analyses by quantitative reverse transcription polymerase chain reaction (qRT-PCR, performed by Quintiles/Expression Analysis, Durham, NC)89. Standard TaqManTM Assays (Applied Biosystems/ThermoFisher Scientific, Foster City, CA) were used to assess the expression of 93 genes selected based on their selectivity and sensitivity to important hepatic receptors known to be modulated by environmental chemicals; importance in human hepatocyte functionality; and hepatotoxicity. […]

Structure (SMILES)	outcome	AC50
Cc1c(C(=O)O)c(O)cc2c1C(=O)c1c(O)c([C@@H]3O[C@H](CO)[C@@H](O)[C@H](O)[C@H]3O)c(O)c(O)c1C2=O	inactive	
COc1cc(S(=O)(=O)O)c(C)cc1N=Nc1c(O)ccc2cc(S(=O)(=O)O)ccc12	inactive	
CC(=O)C(C)=CC1C(C)=CCCC1(C)C (stereo not given)	inactive	
O=C(O)Cc1ccccc1Nc1c(Cl)cccc1Cl	inactive	
CCCCc1ccc2c(n1)[C@@H](c1ccc(OC)cc1C[C@H](C)C(=O)O)[C@H](C(=O)O)[C@H]2c1ccc2c(c1)OCO2	inactive	
Cc1ccc(N(C)C)cc1	inactive	
FC(F)(F)C(F)(F)C(F)(F)C(F)(F)C(F)(F)C(F)(F)CCI	inactive	
COC(=O)c1ccc(O)cc1	inactive	
COCCOC[C@H](CC1(C(=O)NC2CCC(C(=O)O)CC2)CCCC1)C(=O)Oc1ccc2c(c1)CCC2 (stereo not given in full)	inactive	
CC1(C)CC(N=C=O)CC(C)(CN=C=O)C1 (stereo not given)	inactive	
CCNc1cccc(C)c1	inactive	
CCOC(=O)C(C)(C)Oc1ccc(Cl)cc1	inactive	
CCc1c(C(=O)NN2CCCCC2)nn(-c2ccc(Cl)cc2Cl)c1-c1ccc(Br)cc1		89.1 µM (active)
CC1(C)NC(=O)NC1=O	inactive	
CCCCCCCC=O	inactive	
O=c1[nH]cc(F)c(=O)[nH]1		51 µM (active)
COCCOCCOC	inactive	
Cc1cccc(Nc2cc(Cl)nc(SCC(=O)O)n2)c1C	inactive	
Cc1oc(-c2ccccc2)nc1CCOc1cccc2c1ccn2CCC(=O)O		77.6 µM (active)
CCCCCCC(=O)OCC	inactive	

Structure (SMILES)	outcome	AC50
CCCCCCCCCCCCCCCC	inactive	
Cc1ccc(C)c(O)c1C	inactive	
COc1ccc2c(c1)c(CC(=O)O)c(C)n2C(=O)c1ccc(Cl)cc1	inactive	
CCCCOC(=O)CCCCCCCCC(=O)OCCCC	inactive	
CCCCCCCCCCO	inactive	
CCCCC(CC)COC(=O)CC(C(=O)OCC(CC)CCCC)S(=O)(=O)O (stereo not given)	inactive	
CC(CO)OC(C)CO (stereo not given) (tested in a mixture with another compound)	inactive	
CCOc1ccc2c(c1)C(C)=CC(C)(C)N2		76.9 µM (active)
Nc1ccc(S(=O)(=O)c2ccc(N)cc2)cc1	inactive	
Oc1ccc2c(c1)OC[C@@H](N1CCC(O)(c3ccc(F)cc3)CC1)[C@H]2O	inactive	
C[Si]1(C)O[Si](C)(C)O[Si](C)(C)O[Si](C)(C)O1	inactive	
COc1ccc(S(=O)(=O)N2C(=O)[C@@](c3ccccc3OC)(N3C[C@H](O)C[C@H]3C(=O)N(C)C)c3cc(Cl)ccc32)c(OC)c1		13.2 µM (active)
Cc1cccc(C)c1O	inactive	
CN1CCN(Cc2cc(-c3ccc4[nH]c(=O)oc4c3)co2)[C@@H](c2ccc(F)cc2)C1	inactive	
CC(=O)OC/C=C(\C)CCC=C(C)C	inactive	
CNCc1cc(F)ccc1Oc1ccc(Cl)c(Cl)c1	inactive	
Cc1cccc([N+](=O)[O-])c1C	inactive	
CC(=O)Oc1ccccc1C(=O)O	inactive	
CC(C)c1ccc(C(=O)N=C(N)N)cc1S(C)(=O)=O		0.276 µM (active)
O=c1c(O)c(-c2ccc(O)c(O)c2)oc2cc(O)cc(O)c12	inactive	
